# Legend:
# Assay in all cases: PBM binding z-score (relative to random genomic background probes); higher = stronger binding; sequences stand for … in GC…GCGATTGACAGCGTAGAATGAAGG
# [1] = tested on: FXR:RXRa (NR concentration 270 nM, RXRa partner concentration 90 nM)
# Procedure, shortened: (§1)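 For binding z-scores, the reference was random background probes on custom Agilent 4×180K protein-binding microarrays. These arrays were incubated 1 h with ligand-free nuclear receptor dimers in PBS pH 7.4, 2% milk, 0.02% Triton X-100, 1 mM DTT, 0.2 mg/mL BSA and 0.4 mg/ml salmon testes DNA. Fluorescence was scanned after antibody detection of each partner (one per run) and regression-normalized.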
# [2] = tested on: LXRa:RXRa (NR concentration 270 nM, RXRa partner concentration 90 nM)
# Procedure, shortened: as §1
# [3] = tested on: LXRa homodimer (NR concentration 270 nM)
# Procedure, shortened: as §1
# [4] = tested on: LXRb:RXRa (NR concentration 270 nM, RXRa partner concentration 90 nM)
# Procedure, shortened: as §1
# [5] = tested on: LXRb homodimer (NR concentration 270 nM)
# Procedure, shortened: as §1
# [6] = tested on: PPARa:RXRa (NR concentration 270 nM, RXRa partner concentration 90 nM)
# Procedure, shortened: as §1
# [7] = tested on: PPARg:RXRa (NR concentration 180 nM, RXRa partner concentration 90 nM)
# Procedure, shortened: as §1
# [8] = tested on: PPARg:RXRa 270nM:90nM, anti-RXR (NR concentration 270 nM, RXRa partner concentration 90 nM)
# Procedure, shortened: as §1
# [9] = tested on: PPARg:RXRa 30nM:10nM, anti-RXR (NR concentration 30 nM, RXRa partner concentration 10 nM)
# Procedure, shortened: as §1
# [10] = tested on: PPARg:RXRa 90nM:30nM, anti-RXR (NR concentration 90 nM, RXRa partner concentration 30 nM)
# Procedure, shortened: as §1
# [11] = tested on: PPARg:RXRa DBDmut IVT, anti-RXR (DBD mutation: RXRa K156A/R161A, NR concentration 270 nM, RXRa partner concentration 90 nM)
# Procedure, shortened: as §1
# [12] = tested on: PPARg:RXRa IVT, anti-PPARg (NR concentration 270 nM, RXRa partner concentration 90 nM)
# Procedure, shortened: as §1
# [13] = tested on: PPARg DBDmut:RXRa IVT, anti-PPARg (DBD mutation: PPARg1 K132A/R137A, NR concentration 270 nM, RXRa partner concentration 90 nM)
# Procedure, shortened: as §1
# [14] = tested on: PPARg DBDmut IVT, anti-PPARg (DBD mutation: PPARg1 K132A/R137A, NR concentration 270 nM)
# Procedure, shortened: as §1
# [15] = tested on: PPARg homodimer (NR concentration 180 nM)
# Procedure, shortened: as §1
# [16] = tested on: PXR:RXRa (NR concentration 270 nM, RXRa partner concentration 90 nM)
# Procedure, shortened: as §1
# [17] = tested on: PXR homodimer (NR concentration 270 nM)
# Procedure, shortened: as §1
# [18] = tested on: RARa:RXR (NR concentration 270 nM, RXRa partner concentration 90 nM)
# Procedure, shortened: as §1
# [19] = tested on: RARa homodimer (NR concentration 270 nM)
# Procedure, shortened: as §1
# [20] = tested on: RARb:RXRa (NR concentration 270 nM, RXRa partner concentration 90 nM)
# Procedure, shortened: as §1
Sequence,PBM binding z-score [1],PBM binding z-score [2],PBM binding z-score [3],PBM binding z-score [4],PBM binding z-score [5],PBM binding z-score [6],PBM binding z-score [7],PBM binding z-score [8],PBM binding z-score [9],PBM binding z-score [10],PBM binding z-score [11],PBM binding z-score [12],PBM binding z-score [13],PBM binding z-score [14],PBM binding z-score [15],PBM binding z-score [16],PBM binding z-score [17],PBM binding z-score [18],PBM binding z-score [19],PBM binding z-score [20]
CTCGAAAGCTCGTGCTCAGGTGAGTATACCAAAC,-0.575,-0.866,-0.669,-0.84,-0.65,-0.803,-0.599,-0.812,-0.841,-0.913,-0.844,-0.272,-1.04,-0.415,-0.882,-0.746,-0.669,-0.62,-1.18,-1.07
GCTGCTAGGTCAGGTTGGTCAGCTACCGGGTACG,1.12,0.526,-0.544,0.265,-0.337,1.4,0.0957,0.884,-0.631,0.221,2.57,2.37,-0.857,-0.886,0.811,0.288,-0.331,0.391,-0.864,3.32
TCATATAGGTAAATGCTAGGTGAAGGTCCGATCT,0.907,0.779,0.342,0.347,0.0631,1.29,0.837,2.13,3.86,2.91,4.03,2.74,1.1,0.608,0.952,0.662,0.475,0.786,1.04,0.552
TCTTGTAGATCATGCAGGTTAAGAAAGCCTGAGT,0.492,0.415,-0.144,0.657,-0.00581,1.14,-0.222,1.51,2.51,2.08,1.44,0.879,0.847,1.07,0.117,0.641,0.527,0.812,0.221,0.285
CGAACTAGGTCATTGACAGGACAGTGCATAGTAA,4.46,3.18,0.766,2.04,-0.0575,4.8,7.55,6.33,3.65,5.79,7.99,8.21,2.11,0.779,1.71,1.76,0.634,2.28,0.279,3.66
GCTGCTAGGTCAACTGATGGGCAGCTAAAGCTCG,3.7,2.69,-0.419,1.48,-0.413,3.25,2.39,3.09,0.29,1.62,4.79,4,-0.683,-0.478,0.434,1.1,-0.949,1.93,-0.663,4.1
AGACTGAGGTTATTAAGATCAGGGAATTGCGGTC,1.39,1.31,0.0697,1.16,-0.265,2.03,0.624,0.982,0.0377,0.409,0.46,0.765,0.238,-0.249,0.438,1.08,0.427,1.52,0.126,1.4
TCTTGTAGATCAGTAGAGGTTAAGAAAGTGCGCT,0.847,3.26,0.497,1.64,-0.181,1.44,-0.271,1.56,2.48,2.12,1.74,0.609,1.08,0.665,0.247,2.93,-0.0152,1.63,0.74,0.882
TCTTGTAGATCAATATAGGTTAAGAAAGTGCGCT,0.801,2.72,0.469,1.28,0.58,1.97,0.81,2.09,3.36,2.56,2.95,2.98,1.55,1.13,0.797,1.67,0.304,1.4,1.22,0.676
TGAGTGAGGTTATAAGATCAGGGAACGTTGCAAA,1.06,1.07,-0.22,0.866,0.134,2.47,0.711,1.23,0.53,0.855,-0.596,0.754,0.555,-0.0846,0.652,0.754,0.0305,1.06,0.466,1.25
ATACCAAGGTGATCGTGAGGTTGTTGATACTAAC,0.619,0.547,0.106,0.338,-0.241,0.626,0.435,0.149,0.0438,0.112,0.768,0.997,0.831,0.892,0.541,0.741,0.299,0.978,0.0495,0.63
GGAACGAGGGCATTCGAGCTGATAGCATGGCGAT,0.586,0.0957,-0.939,-0.339,-0.953,1.17,0.733,0.363,-0.239,-0.177,2.71,1.64,-0.32,-0.167,-0.0868,0.26,-0.341,-0.000407,-0.846,1.45
CATACAGGGTCAGCTAGGCCGGAGTAGGGACGGC,4.6,2.61,-0.304,1.86,0.54,3.9,2.9,2.96,0.304,1.69,0.767,2.06,0.399,0.204,1.63,1.76,-0.278,2.9,0.038,3.87
CCTGATAGGTCATGGTCAGCTAATCTACAGTATG,5.33,4.19,0.689,3.39,0.182,4.96,3.65,3.99,1.25,2.81,3.61,2.99,1.15,0.715,2.24,2.79,0.473,4.02,1.43,4.18
ACTCGGAGGACAATGGTCAGAGCTACGCCAGTGA,-0.187,-0.512,-0.435,-0.708,-0.881,-0.704,0.723,0.466,-0.281,-0.00366,-0.21,-0.421,-1.67,-0.609,-0.576,-0.593,-0.561,-0.488,-0.119,1.23
TCTTGTAGATCAGCAGGATAAGAAAGCTGGCCAA,-0.292,-0.433,-0.526,-0.411,-0.635,0.0173,-0.182,1.01,2.37,1.45,1.55,0.124,0.2,-0.242,-1.15,-0.413,-0.584,-0.151,-0.239,-0.505
CGTCAAAGTTCAACTAAGGGAACGTAAAGCACGC,6.99,6.08,3.68,3.74,1.85,4.93,4.78,5.73,1.94,4.2,0.0961,1.71,0.646,0.162,2.6,4.91,3.23,3.84,1.55,5.25
CGTCCAAGGTCAGAGAGATCAGTGAATGCCGAGT,4.93,2.88,0.0283,2.25,0.0679,3.73,2.1,2.59,0.164,1.22,2.6,2.11,0.0329,-0.28,1.89,2.74,0.829,3.01,-0.15,4.62
TCTTGTAGAACAACAGGAGGTTAAGAAAGATCGA,0.0476,1.07,-0.0587,0.901,-0.216,1.28,0.33,1.56,2.79,2.15,2.21,0.963,0.603,0.55,0.00875,0.716,0.0491,0.961,0.174,0.469
ATCTCTAGGTAAGACTCAGTTCAGTTAAGAACGC,0.593,0.555,0.553,0.321,1.02,0.229,0.0463,0.424,0.445,0.237,2.13,1.36,0.719,0.801,1.1,1.11,1.83,0.499,1.6,0.431
CCGACTGGGGCAGAAAGGTGACCATACCATCCGG,-0.198,-0.194,-0.391,-0.267,-1.39,0.838,1.34,1.98,-0.273,1.32,1.97,2.21,-0.413,-1.14,0.473,-0.192,-0.34,0.197,-0.0337,1.19
TAGCCCAGGTCATTGGGCCAGTATAGTACGCATC,4.84,3.77,0.677,2.25,-0.127,4.22,3.72,3.93,0.844,2.6,1.36,3.68,-0.318,-0.214,1.51,2.71,0.0159,3.06,-0.165,3.71
TCTTGTAGATCAAGCAGTTTAAGAAAGCCTGAGT,0.227,0.026,-0.29,0.14,-0.263,0.321,-0.75,1.11,2.54,2.03,1.32,0.194,0.902,-0.105,-0.414,0.133,-0.14,0.0935,-0.0919,-0.137
AGTCAAAGTTCAGGCCGAGGTAACGTAAAGCACG,4.1,4.03,1.27,1.71,0.0903,3.25,4.14,5.07,1.71,4.1,-0.249,1.8,0.687,0.000554,2.4,3.17,1.77,3,0.163,4.4
GATACAGGATCAAGGCCAGAGTACGCGTATTGAT,-0.429,-0.625,-0.269,-0.535,-0.452,-0.133,0.979,0.356,0.0722,0.052,-0.344,-0.0749,0.581,0.288,-0.0406,-0.253,-0.0263,-0.382,-0.179,0.164
CGTGCAAGGTCAATGCTAGGTCAGTGAAAGCATT,6.79,5.7,1.91,4.42,0.212,5.53,4.26,5.03,1.47,3.77,3.32,4.08,0.426,-0.53,3.59,4.91,0.967,6.46,0.996,5.34
